This is an account of results in PubChem BioAssay.

The experiment can be described thus: hepatitis C replication reporter changes, two-sided – Huh7 cells, luciferase reporter, HCV replication inhibitor project, primary screen (AID 1109).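 Further: huh7 hepatoma cells harbouring a luciferase neomycin HCV replicon reporter; luciferase luminescence as measure of HCV replicon replication; test concentration not given here.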 Conditions: Huh7 HCV replicon luciferase reporter, 48 h; higher = more signal. In general terms: Reporter assays use an easily measured gene product as a stand-in for the process of interest.
In turn, `CCOC(=O)[C@H](Cc1ccccc1)NC(=O)CCC1CC(OC(=O)NCCc2ccc(F)cc2)CC2(CCCC(COC(=O)NCc3cccc(C(F)(F)F)c3)O2)O1` (stereo partly specified) registered a z-score of -1.8.
Under `C[C@H]1CC[C@@H](C(=O)O)N[C@@H]1c1ccc(C#Cc2ccccc2)cc1` stands -4.69; under `C[C@H]1CC[C@H]2C(=O)OC(COc3ccc(C(C)(C)C)cc3)CN2[C@@H]1c1ccc(Br)cc1` (stereo partly specified), 1.1; under `OC[C@H]1O[C@H](C#Cc2ccccc2)C=C[C@@H]1O`, -0.125.
As for `CC(C)(C)N1C(=O)[C@H]2[C@H]3[C@H](O)[C@H](O)CC(=NOC[C@@H](O)COCc4ccco4)[C@@H]3CC[C@H]2C1=O`, the z-score was -0.287.
On to `COC(=O)[C@H](C)NC(=O)CCC1CC(OC(=O)NCc2ccc3c(c2)OCO3)CC2(CCCC(COC(=O)NCc3ccccc3)O2)O1` (stereo partly specified), for which the z-score amounted to 0.188.
The value for `O=C1[C@H]2[C@H]3[C@H](O)[C@H](O)CC(=NOC[C@@H](O)COCc4ccco4)[C@@H]3CC[C@H]2C(=O)N1Cc1ccccc1` was -0.114; that for `COc1ccc(COC(=O)NN=C2C[C@@H](O)[C@@H](O)[C@@H]3[C@@H]4C(=O)N(C5CCCCC5)C(=O)[C@@H]4CC[C@@H]23)cc1` was -1.76; that for `CC(=O)OC[C@H]1O[C@@H](ON=C(C)CCN2CCCCc3nc(C)c(C)cc32)[C@H](OC(C)=O)[C@@H](OC(C)=O)[C@@H]1OC(C)=O` was -0.997.
Consider `CCOC(=O)[C@H](CC(C)C)NC(=O)CCC1CC(OC(=O)NCc2ccc3c(c2)OCO3)CC2(CCCC(COC(=O)NCCOC)O2)O1` (stereo partly specified), for which the z-score was -0.322.
`CO[C@H]1COC(=O)[C@H](C)COC(=O)[C@@H](OCc2ccccc2)C=C[C@@H]1C` returned a z-score of -0.0886.
